In the library only some 3.1% were active in any assay of this set; here they are far more common.
VDR inhibitor – vitamin D3 receptor (human) inhibition | P11473 | VDR-SRC2-3 peptide fluorescence polarization, 2 h | Potency, µM, usual class: inhibitors | 0.93% of 400,000 active | AID 504847
Target sequence (P11473 whole entry, looked up): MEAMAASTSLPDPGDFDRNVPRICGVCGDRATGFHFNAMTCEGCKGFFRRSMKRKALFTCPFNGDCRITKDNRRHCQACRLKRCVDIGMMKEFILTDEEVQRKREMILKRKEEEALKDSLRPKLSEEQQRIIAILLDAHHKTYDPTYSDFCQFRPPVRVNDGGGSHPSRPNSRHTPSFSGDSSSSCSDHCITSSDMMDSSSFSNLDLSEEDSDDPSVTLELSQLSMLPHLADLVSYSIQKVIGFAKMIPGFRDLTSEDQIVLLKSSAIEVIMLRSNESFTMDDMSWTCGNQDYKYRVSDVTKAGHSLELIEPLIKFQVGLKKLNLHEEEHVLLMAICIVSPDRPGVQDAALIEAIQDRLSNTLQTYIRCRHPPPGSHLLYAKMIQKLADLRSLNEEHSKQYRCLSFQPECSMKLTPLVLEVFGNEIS
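Fluorescence polarization assay measuring small-molecule disruption of VDR binding to the coregulator peptide SRC2-3. Compounds were pin-transferred (23 nl) into the reagent mix and incubated 2 h at room temperature before reading.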
uPA generation – inhibitors of cell surface uPA generation; cell surface uPA generation assay, qHTS; Potency, µM (series often up to 38.3 µM), most hits filed as inhibitors; 0.31% of 330,000 active; active = well fitted inhibition curve with a large enough effect; inconclusive = small, poorly fitted or top-dose-only effect; inactive = no such curve, though single readings can be large or run the other way; tested in mouse RAW 264.7 cells; note: nearly all actives have a fitted effect of over 55% in size
PLK1 PBD inh – PLK1 (human) polo-box domain binding inhibition. P53350. Plk1 PBD binding of FITC phosphopeptide, fluorescence polarization. Potency, µM, actives largely listed as inhibitors. 2.8% of 360,000 active; note: series mostly up to about 57 µM; nearly all actives have a fitted effect of over 65% in size
TSHR antag – antagonists of human thyroid stimulating hormone receptor; TSHR-expressing cells, TSH-stimulated cAMP HTRF, 2 h; active compounds read low; 0.2% of 330,000 active; P16473; activity change, negative = inhibition, % at 11.5 µM;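 active = activity change below a set negative limit, meaning inhibition stronger than a set level, cut at about -70% in these data; inconclusive = activity change between two set negative limits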
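Freshly harvested TSHR cells receive pin-tooled compound, then EC80 TSH at 4nM final. After 2 hours at 37 deg C, antibody in lysis buffer and cAMP-d2 are added; 30 minutes at ambient temperature precede the HTRF read.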
PTAP TSG101 blk – blocks PTAP/TSG101 interaction to inhibit HIV-1 budding; Fluorescence polarization, FITC-PTAP peptide / Tsg101 binding; Q99816; Potency, µM (series often up to 115 µM), actives largely listed as inhibitors; AID 493005; 340,000 tested, under 10 active; active = well fitted inhibition curve with a large enough effect in the main read-out, with a control signal flat, not every such curve was filed as active; inconclusive = small, poorly fitted or top-dose-only effect, or effect the other way, or a change in a side signal; inactive = no such curve, though single readings can be large or run the other way
Target sequence (Q99816 whole entry, looked up): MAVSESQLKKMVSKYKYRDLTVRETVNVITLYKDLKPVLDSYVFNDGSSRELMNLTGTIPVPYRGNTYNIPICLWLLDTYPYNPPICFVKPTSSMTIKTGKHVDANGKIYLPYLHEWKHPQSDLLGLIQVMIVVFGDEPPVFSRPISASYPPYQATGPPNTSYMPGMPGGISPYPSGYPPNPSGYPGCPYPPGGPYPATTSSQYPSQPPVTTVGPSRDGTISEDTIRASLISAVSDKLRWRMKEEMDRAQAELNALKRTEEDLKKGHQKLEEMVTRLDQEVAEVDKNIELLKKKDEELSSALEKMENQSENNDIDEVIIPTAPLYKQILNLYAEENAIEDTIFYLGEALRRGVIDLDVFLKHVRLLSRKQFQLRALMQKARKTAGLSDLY
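Fluorescence polarization binding of Tsg101 binding domain (10 uM final) to FITC-labeled PTAP peptide (50 nM final) in HEPES pH 7.5 buffer with NaCl, Tween 20, EDTA, TCEP. Compounds added before peptide; binding 20 min at RT.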
Of the large screens only hits and unclear results are named; the others gave an inactive call. Unless noted, calls come from the whole dose curve; as a rule, active = well fitted curve in the direction sought with a large enough effect; inconclusive = small, poorly fitted or top-dose-only effect, or another doubt; inactive = no such curve, though single readings can be large; an effect the other way counts as inactive or inconclusive.

CC1(C)C2CCC(CN=C(N)CSS(=O)(=O)O)C1C2 (centres undefined)	PLK1 PBD inh 4.74µM (no result: VDR inhibitor, uPA generation, TSHR antag, PTAP TSG101 blk)
CCOC(=O)c1c(-c2ccc(C)cc2)csc1NC(=O)C1CC=CCC1C(=O)O (centres undefined)	VDR inhibitor inconclusive, PLK1 PBD inh 27µM
O=C(O)c1ccc(CSc2nc3ccccc3c(=O)n2-c2ccccc2)cc1	none
COc1cc(/C=N/n2cnnc2)ccc1OC(=O)c1cccnc1	VDR inhibitor inconclusive, PLK1 PBD inh 7.52µM
S=C(Nc1cccc(Cl)c1Cl)Nn1cnnc1	VDR inhibitor 79µM, PLK1 PBD inh 17µM
C=CCOc1ccc(C(c2c(C(=O)O)[nH]c3ccccc23)c2c(C(=O)O)[nH]c3ccccc23)cc1	PLK1 PBD inh 8.4µM
CC(C)CC(=O)Nc1ncc([N+](=O)[O-])s1	PLK1 PBD inh 11µM
CC(=O)Nc1ccc(S(=O)(=O)Nc2nnc(C3CCCCC3)s2)cc1	PLK1 PBD inh 23.8µM
CCOc1ccc(NC(=O)CCc2nnc3ccc(N4CCC(C)CC4)nn23)cc1	none
Cc1cccc2sc(NNC(=O)c3ccc(S(=O)(=O)N4CCc5ccccc5C4)cc3)nc12	uPA generation inconclusive
Cc1ccc(S(=O)(=O)N(CC(=O)Nc2ccccc2C(=O)O)c2ccc(Cl)cc2)cc1	PLK1 PBD inh 37.7µM
O=C(COC(=O)CCCC1=NS(=O)(=O)c2ccccc2N1)Nc1ccccc1	none
CCOCCOC(=O)c1[nH]c2c(c1C)C(=O)CC(c1ccccc1)C2 (centres undefined)	none
O=C1CC(c2nc(-c3ccc(Cl)cc3)no2)CN1c1ccc2c(c1)OCCO2 (centres undefined)	none (no result: uPA generation, PLK1 PBD inh, TSHR antag, PTAP TSG101 blk)
Cc1cc(C)nc(SCNC(=O)c2ccccc2)n1	none (no result: PTAP TSG101 blk)
O=C(CN1CCCC1)Nc1ccc(Cl)cc1C(F)(F)F	PLK1 PBD inh 24µM
COc1ccc(Oc2ncc3ncc(=O)n(C[C@H]4CCCO4)c3n2)cc1	none (no result: uPA generation, PLK1 PBD inh, TSHR antag, PTAP TSG101 blk)
CCOC(=O)Cc1csc(NC(=O)NC2(C(F)(F)F)Oc3cc(Cl)c(Cl)cc3O2)n1	PLK1 PBD inh 21µM
CCOC(=O)Nc1ccc2nc(Sc3ccc(Cl)cc3)sc2c1	uPA generation 1.58µM
CCOC(=O)C(=CNc1ccc(O)c(C(=O)OC)c1)C(=O)OCC	none (no result: TSHR antag)
O=C(O)c1ccc(-c2nc(-c3ccc(Cl)c(Cl)c3)cs2)cc1	PLK1 PBD inh 26.7µM
CCOC(=O)CNC(=O)CCc1nnc2ccc(N3CCC(C)CC3)nn12	VDR inhibitor inconclusive, PLK1 PBD inh 24µM
NS(=O)(=O)c1ccc(NC(=O)c2c(F)cccc2Cl)cc1	none
c1coc(-c2ccc3ncnc(NCc4cccs4)c3c2)c1	none (no result: VDR inhibitor, uPA generation, PLK1 PBD inh, PTAP TSG101 blk)
Cc1ccc(C)c(NC(=O)CSc2ncc3c(n2)-c2ccccc2N(Cc2ccccc2C)S3(=O)=O)c1	none (no result: uPA generation, PLK1 PBD inh, TSHR antag, PTAP TSG101 blk)
COc1ccc([C@H]2CC(=O)C=C(c3ccc(F)nc3)C2)cc1OC	none
Cc1cc(C)n2nc(C(=O)NCc3ccccc3)cc2n1	VDR inhibitor inconclusive, PLK1 PBD inh 21µM (no result: uPA generation)
Cc1cccc(N2CCN(C(=O)c3ccc4c(c3)N(Cc3cccc(Cl)c3)C(=O)c3ccccc3S4=O)CC2C)c1 (centres undefined)	none (no result: uPA generation, PLK1 PBD inh, TSHR antag, PTAP TSG101 blk)
CC(C)C(NC(=O)C12CC3CC(CC(C3)C1)C2)C(=O)NC1=NCCS1 (centres undefined)	none (no result: VDR inhibitor, uPA generation, PLK1 PBD inh, PTAP TSG101 blk)
N=C(N)c1ccc(N)cc1	none
COc1ccc2[nH]c3c(=O)n(Cc4ccc(C(=O)N5CCCC5)cc4)c(=S)[nH]c3c2c1	VDR inhibitor inconclusive, PLK1 PBD inh 24µM
CCCCNC(=O)CSc1cc(=O)n(C)c2ccccc12	PLK1 PBD inh 27µM
COCCSc1ccccc1C(=O)Nc1nnc(COC)s1	PLK1 PBD inh 26.7µM (no result: uPA generation)
COc1ccc(CCNC(=O)CSc2nnnn2-c2cccc(C(C)=O)c2)cc1OC	none (no result: uPA generation, PLK1 PBD inh, TSHR antag, PTAP TSG101 blk)
C=CCn1c(O)c(N=NC(=O)CNC(=O)c2ccco2)c2ccccc21	uPA generation 10µM
O=C(CCn1nc(-c2ccccc2)c2ccccc2c1=O)Nc1ccccc1	none (no result: uPA generation, PLK1 PBD inh, TSHR antag, PTAP TSG101 blk)
Cc1cc2oc(C(=O)NCCc3ccc(S(N)(=O)=O)cc3)cc(=O)c2cc1C	VDR inhibitor inconclusive, PLK1 PBD inh 26.7µM
O=c1c2[nH]c3ccccc3c2ncn1Cc1ccco1	none
CCc1ccc2oc(-c3ccc(OC)cc3)cc(=Nc3c(C)n(C)n(-c4ccccc4)c3=O)c2c1	uPA generation 8.91µM
CSCC[C@H](NC(=O)CN)C(=O)N[C@@H](CC(=O)O)C(=O)N[C@@H](CO)C(=O)N[C@@H](CC(C)C)C(=O)N[C@@H](C)C(=O)N[C@@H](Cc1ccccc1)C(=O)N[C@@H](CO)C(=O)NCC(=O)NCC(=O)N[C@@H](CC(C)C)C(N)=O	none (no result: uPA generation, PLK1 PBD inh, TSHR antag, PTAP TSG101 blk)
c1ccc(-c2nc3c4ccccc4ccn3c2Cc2ccsc2)cc1	none (no result: VDR inhibitor, uPA generation, TSHR antag, PTAP TSG101 blk)
COc1ccc(CCN2C(=O)C3C(C2=O)C2C=CC3C23CC3)cc1OC (centres undefined)	PLK1 PBD inh 23.8µM
O=C(/C=C/c1ccccc1Cl)c1ccccc(=O)c1O	VDR inhibitor 28.2µM, PLK1 PBD inh 26.7µM
CCN1C(=O)/C(=C\c2ccc(-c3ccc([N+](=O)[O-])cc3OC)o2)SC1=Nc1cccc(C(=O)O)c1	VDR inhibitor inconclusive, uPA generation inconclusive, PLK1 PBD inh 21µM
Cc1cc(C=O)c(C)n1-c1ccc(Cl)c(C(=O)O)c1	PLK1 PBD inh 11µM
Cc1oc(-c2cccc(Cl)c2)nc1CN1CCC(C(=O)NC2CC2)CC1	PLK1 PBD inh 21µM
CCOC(=O)c1ccc(NC(=O)c2c(NC(=O)CCC(=O)O)sc3c2CCCCC3)cc1	VDR inhibitor inconclusive, PLK1 PBD inh 27µM
Cc1nc2cnc(N(C)C)nc2n(CCC#N)c1=O	none (no result: uPA generation, PLK1 PBD inh, TSHR antag, PTAP TSG101 blk)
C=CCNC(=S)Nc1ccc(Cl)cc1	PLK1 PBD inh 13.4µM
COc1ccccc1CNS(=O)(=O)c1cc(-c2cc(C)no2)ccc1C(C)C	TSHR antag -80.1
CCC1CCc2c(sc(NC(=O)CSc3nc(-c4ccco4)cc(C(F)(F)F)n3)c2C#N)C1 (centres undefined)	PLK1 PBD inh 23.8µM
COc1cc(NC(=O)COC(=O)CCCC2=NS(=O)(=O)c3ccccc3N2)cc(OC)c1	PLK1 PBD inh 21µM
Cc1cccc(C)c1-n1nnnc1C(c1cccs1)N1CCN(C/C=C/c2ccccc2)CC1 (centres undefined)	none (no result: VDR inhibitor, uPA generation, TSHR antag, PTAP TSG101 blk)
COc1ccc(C(=O)/C=C/c2ccccc2)c(O)c1	VDR inhibitor inconclusive, uPA generation inconclusive
CCc1ccc(-c2nc3cc(NC(=O)c4cc5ccccc5cc4OC)ccc3o2)cc1	none (no result: uPA generation, PLK1 PBD inh, TSHR antag, PTAP TSG101 blk)
O=C(COC(=O)c1ccccc1)Nc1ncc([N+](=O)[O-])s1	PLK1 PBD inh 21µM
COc1cc2oc(=O)c3c4c(cc5ccc(c1CCN(C)C)c2c53)OCO4	VDR inhibitor 40µM (no result: uPA generation, PLK1 PBD inh, TSHR antag, PTAP TSG101 blk)
CCOC(=O)Cc1csc(NC(=O)NC2(C(F)(F)F)Oc3ccc(Cl)cc3O2)n1 (centres undefined)	VDR inhibitor inconclusive, PLK1 PBD inh 17µM

Screening results (PubChem)
